Shiga toxin inh: A qHTS for Small Molecule Inhibitors of Shiga Toxin. Vero cells, Shiga toxin protein synthesis inhibition reporter. inhibition, % at 38.7 µM. 9.2% of 290,000 active. AID 2315, 2010; in the data active means inhibition mostly above about 28%, no sharp cut-off; inactive means mostly below about 43%; further: 0% is about no effect
RE007 growth inh: qHTS Assay for Inhibitors of the HIV-1 protein Vpr | S. pombe RE007 Vpr strain, BacTiter-Glo ATP luminescence, 24 h | Potency, µM (doses to about 92.2 µM), without a hit: top-dose activity change, negative = less growth, actives largely listed as inhibitors | 0.21% of 360,000 active | AID 651644, 2012; active means well fitted falling curve with a large enough effect; inconclusive means small, poorly fitted or top-dose-only effect; inactive means no such curve, though single readings can be large or run the other way; further: potency means the concentration at half of the fitted maximal effect; on the % scale 0 is the no-effect control and ±100 the full control effect; nearly all actives have a fitted effect of over 50% in size
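Fission yeast RE007 carrying one integrated HIV-1 vpr copy, seeded at OD 0.01 in PMG+AL medium with 23 nL pinned compound. Grown 24 h at 30 degrees; viability read by BacTiter-Glo luminescence after 5 min.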
TbPYK inhibitor: qHTS of Trypanosoma Brucei Inhibitors. 0.12% of 410,000 active. Potency, µM (titrated, usually from 76.8 µM), inactives show at the top dose activity, negative = inhibition, most hits filed as inhibitors. TbPYK enzyme, Kinase-Glo Plus ATP luminescence, 45 min. pyruvate kinase (Trypanosoma brucei), Q57TT1; further: potency means the concentration at half of the fitted maximal effect; on the % scale 0 is the no-effect control and ±100 the full control effect; nearly all actives have a fitted effect of over 50% in size
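T. brucei PYK with substrate was exposed to pin-transferred compounds across a concentration series, then started with 130 uM ADP (final). After 45 min at room temperature, Kinase-Glo Plus luminescence was read, normalized and curve-fitted.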
LmPK inh: qHTS Assay for Inhibitors of Leishmania Mexicana Pyruvate Kinase (LmPK); Q27686; purified LmPK, Kinase-Glo ATP luminescence, 1 h; Potency, µM (top dose mostly 57.5 µM), without a hit: at the highest dose activity change, negative = inhibition, usual class: inhibitors; 0.37% of 290,000 active; AID 1721, 2009; further: potency means the concentration at half of the fitted maximal effect; on the % scale 0 is the no-effect control and ±100 the full control effect
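Kinase-Glo luminescence read after 1 h RT reaction of 0.1 nM LmPK with 0.5 mM PEP and 0.1 mM ADP. Activity scaled between uninhibited and enzyme-free controls.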
Giardia FBPA inh: qHTS Assay for Inhibitors of Fructose-1,6-bisphosphate Aldolase from Giardia Lamblia; purified Giardia FBPA; Potency, µM (doses to about 59.6 µM), for inactives: top-dose activity, negative = inhibition, usual class: inhibitors; 0.71% of 290,000 active; further: potency means the concentration at half of the fitted maximal effect; on the % scale 0 is the no-effect control and ±100 the full control effect; nearly all actives have a fitted effect of over 55% in size
Target sequence (A8B2U2 whole entry, looked up): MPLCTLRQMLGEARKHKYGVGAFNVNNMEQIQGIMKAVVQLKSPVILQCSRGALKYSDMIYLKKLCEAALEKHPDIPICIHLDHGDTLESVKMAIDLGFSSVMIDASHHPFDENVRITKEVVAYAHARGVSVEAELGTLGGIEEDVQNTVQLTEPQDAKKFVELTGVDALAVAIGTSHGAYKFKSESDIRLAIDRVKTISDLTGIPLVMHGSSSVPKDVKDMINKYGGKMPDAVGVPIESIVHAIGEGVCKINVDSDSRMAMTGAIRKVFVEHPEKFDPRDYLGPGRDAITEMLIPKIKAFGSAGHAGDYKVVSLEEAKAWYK
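Giardia FBPA (40 nM reagent) was preincubated 10 min at RT with compound (up to 57.5 uM final), then substrate plus GAPDH/TPI/NAD/arsenate coupling system with diaphorase/resazurin was added; resorufin fluorescence (525/598 nm) was read after 20 min.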
CHX counter: Cycloheximide Counterscreen for Small Molecule Inhibitors of Shiga Toxin; cell reporter, cycloheximide protein synthesis inhibition counterscreen; AID 2314, 2010; 12% of 300,000 active; max response, %; in the data active means max response mostly above about 13%, no sharp cut-off; inactive means mostly below about 14%; further: read at 38.3 µM for the half of the compounds with a filed dose; 0% is about no effect
* hit, by the source's call; ? = inconclusive; . = not tested or not shown; + = active, no number; [ ] = another dose, or the depositor's remark. Many of the other results were omitted from the sample, so hits are more common in it than they were. Unless noted, the call rests on the fitted dose curve; in most records, active means well fitted curve in the direction sought with a large enough effect; inconclusive means small, poorly fitted or top-dose-only effect, or another doubt; inactive means no such curve, though single readings can be large; an effect the other way counts as inactive or inconclusive.

SMILES | Shiga toxin inh | RE007 growth inh | TbPYK inhibitor | LmPK inh | Giardia FBPA inh | CHX counter
COc1ccc(NC(=S)/N=C(\N)Nc2nc(C)c3ccccc3n2)cc1 | 21 | 12% | -10% | 3% | -8% | 14*
O=S(=O)(c1cccc(Cn2nnc(-c3ccccc3)n2)c1)N1CCOCC1 | . | -16% | 2% | . | . | .
COc1ccc2[nH]cc(CCNc3cc(-c4ccccc4OC)ncn3)c2c1 | . | . | . | . | -12% | .
Cc1c(Cc2ccc3c(c2)OCO3)sc(NC(=O)C2CC2)c1C(N)=O | -11 | -14% | -27% | 0% | -8% | -1
Cc1oc2c(c(C)cc3oc(=O)c(CC(=O)NCCc4ccccc4)c(C)c32)c1C | . | . | 3% | . | . | .
CCCCc1ccc(NC(=O)c2cnccn2)cc1 | 61* | 5% | 7% | -29% | 1% | 37*
CC(C)c1ccc(OCC(=O)Nc2ccc(S(=O)(=O)Nc3ncccn3)cc2)cc1 | . | . | -2% | . | . | .
COc1ccc(Br)cc1-c1noc(-c2ccncc2)n1 | -18 | 7% | 3% | -7% | -1% | 11
CCNC(C)Cc1ccc2c(c1)OCO2 (stereo not drawn) | . | . | 6%[157 µM] | . | . | .
CC(C)CN(C(=O)c1cccc(S(=O)(=O)N2CCN(C)CC2)c1)C1CCS(=O)(=O)C1 (stereo not drawn) | . | 9% | -5% | . | . | .
Cc1ccc(-c2csc(N=C(N)N)n2)cc1 | 64* | 2% | 5% | 0% | 2% | 28*
COc1ccc(-n2c(SC3CCOC3=O)nc3ccccc3c2=O)cc1Cl (stereo not drawn) | -10 | 4% | 10% | 6% | 0% | -2
CN1CCc2c(sc3c2C(=O)NC(c2cccc(OC(=O)c4cccs4)c2)N3)C1 (stereo not drawn) | 70* | -13% | -10% | -2% | -26% | 45*
Cc1cc(NC(=O)c2ccc(Cl)c(S(=O)(=O)N3CCCCC3)c2)no1 | -5 | -11% | -5% | -1% | . | -3
O=C(Nc1ccc(N2CCCC2)c(Cl)c1)c1cccc(-c2cc3ccccc3oc2=O)c1 | -11 | -11% | -9% | 2% | 0% | 1
O=C(CCCOc1ccccc1)Nc1nc2ccccc2[nH]1 | 68* | -1% | 2% | 2% | 0% | 34*
CCN(CC1CCCO1)C(=O)CCc1nnc(CCc2ccc(OC)cc2)o1 (stereo not drawn) | 48* | -18% | 13% | -7% | 0% | 25*
Nc1nnc(SCCCC(=O)c2ccc(Br)cc2)s1 | 67* | 5% | 5% | -1% | 0% | 58*
Fc1cccc(NC(=S)Nc2ccc(Br)cc2)c1 | 28 | 7% | 4% | -1% | -4% | 19*
N#Cc1c(SCC(=O)Nc2nccs2)nc2c(c1-c1ccco1)CCCC2 | 4 | 5% | -10% | 1% | -13% | 17*
CC(=O)Nc1cccc(C(=O)N/N=C/c2c[nH]c3ccccc23)c1 | 39 | 12% | -1% | -1% | 5% | 13*
Cc1nc(SCc2ccccc2)c2ccsc2n1 | -5 | 4% | 6% | 0% | 1% | -1
O=C(CCSCc1cccc(F)c1)NCc1ccc(F)cc1 | -11 | -8% | -26% | 7% | 12% | -1
CCCCOC(=O)c1ccc(NC(=O)COC(=O)CSc2nc(C)cc(C)n2)cc1 | 58* | 10% | -11% | 4% | -6% | 21*
COc1ccc(NC(=O)CN(C)C(=O)c2cccc(S(=O)(=O)N3CCN(c4ccc(F)cc4)CC3)c2)cc1 | . | -7% | 5% | . | . | .
SMILES | Shiga toxin inh | RE007 growth inh | TbPYK inhibitor | LmPK inh | Giardia FBPA inh | CHX counter
CCOc1ccc(C(=O)/C=C/c2ccc(OC)c(OC)c2)cc1 | 26 | ? | 2% | -11% | -12% | 1
Fc1cccc(Cl)c1-c1nnc2ccc3ccccc3n12 | 35* | -8% | -3% | 5% | ? | 37*
C=CCOc1ccc(/C=C2/C(=N)N3N=C(CC(=O)N4CCCC4)SC3=NC2=O)cc1OC | -2 | 1% | 5% | 7% | -29% | -4
CN1CCN(S(=O)(=O)c2ccc3c(c2)oc(=O)n3C)CC1 | -13 | -1% | -1% | -9% | . | -2
COc1ccc(-n2c(=O)cnc3cnc(Oc4ccccc4)nc32)cc1 | . | . | -2% | . | -5% | .
CSc1nnc(Nc2ccccc2C)s1 | 12 | -17% | -2% | -28% | -4% | 16*
COc1cc(NC(=O)c2oc3ccccc3c2C)ccc1NC(=O)c1ccco1 | 63* | -8% | -4% | 7% | -5% | 29*
COc1ccc(NC(=O)c2nc3ccccc3s2)cc1 | 25* | -30% | -12% | 16µM* | -22% | 91*
CN(/N=C/c1ccc(O)cc1O)c1nc(-c2ccccc2)cc(-c2ccccc2)n1 | -7 | 2% | -21% | 0% | 4% | -2
Oc1ccc(Cl)cc1CNc1cnc2ccccc2c1 | 32 | -22% | -5% | -1% | -6% | 14*
COC(=O)CC1Oc2cc3oc4c5ccccc5oc(=O)c4c3cc2O1 (stereo not drawn) | . | . | . | . | 3% | .
O=C(c1cc2cc3ccc(Cl)cc3nc2o1)N1CCC2(CC1)OCCO2 | 18 | -16% | 1% | -2% | 0% | 7
Cc1cc(N(C)Cc2ccccc2)nc2cc(O)ccc12 | 44* | 10% | 3% | 6% | 0% | 20*
N/C(=N\OC(=O)c1ccco1)c1cccnc1 | 109* | 2% | 1% | -10% | 2% | 34*
CCc1nc(N2CCN(C(=O)CCl)CC2)c2c3c(sc2n1)CC(C)CC3 (stereo not drawn) | 36 | -10% | 5% | -1% | -19% | 11*
O=C1NC(=O)C(=Cc2ccc(OCCOc3ccc([N+](=O)[O-])cc3)cc2)C(=O)N1 | 11 | 5% | ? | -5% | -10% | 9
O=C(Nc1ccc2c(c1)OCCO2)C(=O)c1c[nH]c2ccccc12 | 21* | -2% | -11% | -20% | . | 29
CC(C)(C)C(=O)COC(=O)c1ccc(O)cc1 | 40* | -7% | 0% | -2% | 5% | 11
C=CCOc1ccc(C2C(C(=O)c3ccco3)=C(O)C(=O)N2Cc2cccnc2)cc1 (stereo not drawn) | + | -15% | 2% | -3% | -2% | 18
